Data from PubChem BioAssay.
Activity calls are given as the source filed them.

Assay: probe aCHRDL2 binding to arrayed compounds – biochemical, biotinylated probe, 635/667 nm fluorescence, primary screen (AID 1100)
Conditions: small-molecule microarray, higher = more signal

| Structure (SMILES) | composite z-score |
| --- | --- |
| C[C@]12CCC3c4ccc(OCC5CO5)cc4CCC3C1CC[C@@H]2O (stereo not given in full) | 0.596 |
| COC(=O)[C@@H]1CC[C@H](C)[C@@H](c2ccc(Br)cc2)N1C[C@@H](O)CN=[N+]=[N-] | -0.304 |
| O=C1CCCC=C1C(O)C1CCCCC1 (stereo not given) | -0.476 |
| CCOC(=O)[C@H](CC(C)C)NC(=O)CCC1CC(OC(=O)NCc2ccc3c(c2)OCO3)CC2(CCCC(COC(=O)NCCc3ccccc3OC)O2)O1 (stereo not given in full) | -0.497 |

Assay: change in splice reporter luminescence, either direction, cell-based, HEK293, spliceosome inhibition project, primary screen (AID 1101);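 further: HEK293 cells carrying a splicing-competent luciferase reporter gene; test concentration not given here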
Conditions: HEK293 splicing luciferase reporter, 24 h, higher = more signal, called active from +8 up or from −8 down

| Structure (SMILES) | z-score |
| --- | --- |
| COC(=O)[C@H](C)NC(=O)CCC1CC(OC(=O)NCCc2ccc(F)cc2)CC2(CCCC(COC(=O)NCC3CCCCC3)O2)O1 (stereo not given in full) | -0.863 (inactive) |
| COc1ccc2c(c1)O[C@@H](c1cccc(C(F)(F)F)c1)[C@H](O)C2=O | -0.912 (inactive) |
| CCOC(=O)[C@H](Cc1ccccc1)NC(=O)CCC1CC(OC(=O)NCc2ccc3c(c2)OCO3)CC2(CCCC(COC(=O)NCCOc3ccccc3)O2)O1 (stereo not given in full) | -1.13 (inactive) |
| CC(=O)OC[C@H]1O[C@@H](ON=C(C)C)[C@H](OC(C)=O)[C@@H](OC(C)=O)[C@@H]1OC(C)=O | 0.851 (inactive) |
| CCOC(=O)[C@H](Cc1ccccc1)NC(=O)CCC1CC(OC(=O)NCc2ccc3c(c2)OCO3)CC2(CCCC(COC(=O)NCCc3ccc(Cl)cc3)O2)O1 (stereo not given in full) | -2.3 (inactive) |
| O=C1C=C[C@@H](O)[C@@H]2[C@@H]3C(=O)N(Cc4ccccc4)C(=O)[C@@H]3CC[C@@H]12 | -0.71 (inactive) |
| COC(=O)C1=C(C)N(Cc2ccccc2)C2=C3C(=O)OCC[C@@H]3[C@@](O)(C(=O)OC)C(=O)N2[C@@H]1c1ccccc1 | -0.403 (inactive) |
| CCCNC(=O)OC[C@H]1O[C@H](CCON=C[C@@H](NS(=O)(=O)c2ccc(C)cc2)[C@H](C)C=CCC(=O)OC)C=C[C@@H]1Oc1ccc(OC)cc1 | -0.362 (inactive) |
| CC=CC1=C(CO)[C@H](O)[C@H]2O[C@H]2[C@@H]1O | 0.666 (inactive) |
| COc1ccc(O[C@H]2C=C[C@@H](C#Cc3ccccc3)O[C@@H]2CO)cc1 | 1.45 (inactive) |
| COC(=O)[C@@H]1CC[C@H](C)[C@@H](c2ccc(C)cc2)N1C(=O)c1ccc(C=NOC[C@H]2O[C@H](c3ccccc3)C=C[C@@H]2Oc2ccc(OC)cc2)cc1 | -0.0767 (inactive) |
| CON=C1c2cc(OC)ccc2O[C@H](c2cccc(OC)c2)[C@H]1O | -0.268 (inactive) |
| C[C@@H]1CC[C@H]2C(=O)OC(Cc3ccccc3)CN2[C@H]1c1ccc(Br)cc1 (stereo not given in full) | 0.264 (inactive) |
| C=CCOCC1CN2[C@@H](CC[C@@H](C)[C@@H]2c2ccc(Br)cc2)C(=O)O1 (stereo not given in full) | 0.597 (inactive) |
| COc1ccc(COC(=O)NN=C2C[C@@H](O)[C@@H](O)[C@@H]3[C@@H]4C(=O)N(Cc5ccccc5)C(=O)[C@@H]4CC[C@@H]23)cc1 | -0.221 (inactive) |
| COC(=O)[C@H](C)NC(=O)CCC1CC(OC(=O)NCCc2ccc(F)cc2)CC2(CCCC(COC(=O)NCCOc3ccccc3)O2)O1 (stereo not given in full) | 0.587 (inactive) |
| COC(=O)[C@H](C)NC(=O)CCC1CC(OC(=O)NCCc2ccc(F)cc2)CC2(CCCC(COC(=O)NCCc3ccccc3OC)O2)O1 (stereo not given in full) | -0.221 (inactive) |
| CCOC(=O)[C@H](CC(C)C)NC(=O)CCC1CC(OC(=O)NCc2ccc3c(c2)OCO3)CC2(CCCC(COC(=O)NCCC(C)C)O2)O1 (stereo not given in full) | -0.748 (inactive) |

| Structure (SMILES) | z-score |
| --- | --- |
| C=C(C)C(=O)OC[C@H]1CN2[C@@H](CC[C@@H](C)[C@@H]2c2ccc(Br)cc2)C(=O)O1 | -0.286 (inactive) |
| CO[C@@H]1COC(=O)[C@H](COCc2ccccc2)NC(=O)CC=C[C@@H](C)[C@H](OC)COC(=O)[C@@H](C)NC(=O)CC=C[C@H]1C | 0.0772 (inactive) |
| O=C1C[C@H](c2ccccc2)[C@H](c2ccc(Br)cc2)O1 | -0.823 (inactive) |
| CC(CCN1CCCc2nc(C)c(C)cc21)=NO[C@H](C)c1cn([C@H](CO)Cc2ccccc2)nn1 | 0.407 (inactive) |
| COC(=O)[C@@H]1CC[C@H](C)[C@@H](c2ccc(Br)cc2)N1C(=O)C(F)(F)F | -0.0429 (inactive) |
| CC(CCN1CCCc2nc(C)c(C)cc21)=NOC[C@@H](O)COCc1ccco1 | 0.58 (inactive) |
| C#CCCCON=C1C[C@@H](O)[C@@H](O)[C@@H]2[C@@H]3C(=O)N([C@@H](C)c4ccccc4)C(=O)[C@@H]3CC[C@@H]12 | -0.0154 (inactive) |
| O=C1C2=CC[C@H]3C(=O)N(Cc4ccccc4)C(=O)[C@H]3[C@H]2[C@H](O)[C@@H]2O[C@H]12 | 6.91 (inactive) |
| CC(CCC(=O)OC[C@H]1O[C@H](C#Cc2ccccc2)C=C[C@@H]1Oc1ccc(C)cc1)=NOC(C)CN1CCCCc2nc(C)c(C)cc21 (stereo not given in full) | -0.176 (inactive) |
| CCOC(=O)NN=C1C[C@@H](O)[C@@H](O)[C@@H]2[C@@H]3C(=O)N(CC)C(=O)[C@@H]3CC[C@H]12 | -0.322 (inactive) |
| CON=C(C)CCN1CCCCc2nc(C)c(C)cc21 | 0.248 (inactive) |
| CO[C@@H](C1CCCCC1)[C@@H](C)[C@H](OCc1cccc(Br)c1)[C@@H](C)CO | 0.899 (inactive) |
| O=C1CCCC=C1C(O)COCc1ccccc1 (stereo not given) | -0.0937 (inactive) |
| C=CC[C@@H]1C=C[C@H](ON=CC[C@@H]2C=C[C@H](OC(C)=O)[C@@H](COC(C)=O)O2)[C@@H](CO)O1 | 0.743 (inactive) |
| C[C@]12CCC3c4ccc(OCC5CO5)cc4CCC3C1CC[C@@H]2O (stereo not given in full) | 0.147 (inactive) |
| COC(=O)[C@@H]1CC[C@H](C)[C@@H](c2ccc(Br)cc2)N1C[C@@H](O)CN=[N+]=[N-] | -1.34 (inactive) |
| O=C1CCCC=C1C(O)C1CCCCC1 (stereo not given) | 0.301 (inactive) |
| CCOC(=O)[C@H](CC(C)C)NC(=O)CCC1CC(OC(=O)NCc2ccc3c(c2)OCO3)CC2(CCCC(COC(=O)NCCc3ccccc3OC)O2)O1 (stereo not given in full) | 0.0955 (inactive) |
